Assay outcomes (PubChem)
DAX1 inh-1: DAX1 (NR0B1) inhibition, primary screen; HEK293T StAR-luciferase reporter, SF-1/DAX-1 repression relief; inhibition, % at 6.8 µM; 1.1% of 370,000 active; AID 652010;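 active = inhibition above the mean over all tested compounds plus 3 SD, cut at about 3.6% in these data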;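 also: higher inhibition means more luminescence from relief of DAX-1 repression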
DAX1 inh-2: inhibitors of human orphan nuclear receptor DAX1 (NR0B1); P51843; HEK293 Gal4-DAX1 luciferase reporter, luminescence; inhibition, % at 6.75 µM; 0.99% of 340,000 active;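 active = inhibition above the mean over all tested compounds plus 3 SD, cut at about 4.2% in these data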;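 also: inhibition shows as a rise in luminescence from relieved DAX1 repression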
Target sequence (P51843 207-470 limits assumed): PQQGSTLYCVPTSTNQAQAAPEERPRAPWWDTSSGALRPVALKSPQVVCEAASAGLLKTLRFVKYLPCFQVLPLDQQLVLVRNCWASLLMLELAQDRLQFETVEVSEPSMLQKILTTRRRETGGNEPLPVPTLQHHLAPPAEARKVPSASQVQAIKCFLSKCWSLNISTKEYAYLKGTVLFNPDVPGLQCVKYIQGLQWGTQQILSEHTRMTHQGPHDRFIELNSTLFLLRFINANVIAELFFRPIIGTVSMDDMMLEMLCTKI
hgDAF12 agonist: activates the H. glycines DAF-12 receptor ligand-binding domain | HEK293 GAL4-hgDAF12 UAS-luciferase reporter, agonist luminescence; normalized to butyrate control | activation, % at 6.8 µM | 1.8% of 370,000 active | AID 687014;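 active = activation above a cutoff set at the mean of all screened compounds plus 3 SD, cut at about 10% in these data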
hcDAF-12 act: activators of H. contortus DAF-12 nuclear receptor | HEK293 hcDAF-12 lit1-tk-luc reporter, luminescence; 0% DMSO, 100% Δ7-dafachronic acid | activation, % at 6.8 µM | 1.4% of 370,000 active | AID 652067;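 active = activation above the mean of all tested compounds plus 3 SD, cut at about 5.5% in these data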
ssDAF12 agonist: activators of S. stercoralis DAF-12 nuclear receptor; HEK293 ssDAF-12/GRIP1 lit1-tk-luc reporter, luminescence; % of 3 µM dafachronic acid response; activation, % at 6.8 µM; 1% of 370,000 active; AID 652126;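 active = activation above the mean over all tested compounds plus 3 SD, cut at about 0.9% in these data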
Wee1 stabilizer: human Wee1 degradation inhibition, primary screen | P30291 | HeLa Luc-Wee1K328M stability, luciferase luminescence; 100% = proteasome inhibitor MG132 effect | 1.2% of 220,000 active | reporter increase, % at 5 µM;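 active = activation above the mean of all tested compounds plus 3 SD, set per screening run, cut at about 8.8% in these data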;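 also: cells exposed to compound for 20 h before luminescence read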
Large screens that a line does not name were inactive. Compounds with a hit are over-represented: about 4.6% of the library has one in this group of screens.

COc1ccc(NC(=O)O/N=C/c2ccncc2)cc1	DAX1 inh-2 4.6
CCOC(=O)[C@@H]1CSCCS(=O)(=O)N1C(=O)[C@H](Cc1ccccc1)NC(=O)OC(C)(C)C	none (no result: DAX1 inh-2, Wee1 stabilizer)
CC(=O)c1ccc(NC(=O)c2noc3c2CCC3)cc1	Wee1 stabilizer 10.0
CC(=O)N1CCN(c2ccc(NC(=O)c3ccco3)cc2)CC1	ssDAF12 agonist 1.9 (no result: Wee1 stabilizer)
CN1/C(=C\C(=O)Nc2ccc(Br)cc2)C(C)(C)c2ccccc21	none
CCCn1nnc(NC(=O)c2ccc3ccccc3c2)n1	hgDAF12 agonist 11
Cc1cc(C)c(C#N)c(SCC(=O)NC(C)(C)C)n1	none
COc1ccc(C(=O)NCc2ccc3c(c2)OCO3)cc1S(=O)(=O)N1CCCC1	none (no result: Wee1 stabilizer)
CCSc1nnc(NC(=O)C2CC2c2ccccc2)s1 (centres undefined)	DAX1 inh-2 12
CCc1ccc(Nc2nnc(SCC(=O)Nc3sccc3C(N)=O)s2)cc1	none
CCSc1nsc(NC(=O)Nc2ccc(F)cc2F)n1	none (no result: DAX1 inh-1, hgDAF12 agonist, hcDAF-12 act, ssDAF12 agonist, Wee1 stabilizer)
CN(C)c1cccc(-c2cnc(N3CCC(C(N)=O)CC3)nc2)c1	none (no result: DAX1 inh-1, DAX1 inh-2, Wee1 stabilizer)
Cc1cccc(-c2cccc3c4c([nH]c23)[C@@H]2C[C@H](N(C)C(=O)Nc3ccccc3C)[C@H]([C@H](C)O)C(=O)N2CC4)c1	none (no result: DAX1 inh-2, Wee1 stabilizer)
COC(=O)[C@]12C[C@H](CC(=O)NCCc3ccccc3OC)C(=O)N(Cc3ccco3)C1=C[C@H](COCc1ccccc1)O[C@@H]2C	none (no result: DAX1 inh-2, Wee1 stabilizer)
COc1ccc(NC(=O)C(CCCCNC(=O)OC(C)(C)C)NC2(C(=O)NCCc3c[nH]c4ccccc34)CCCCC2)cc1 (centres undefined)	none (no result: DAX1 inh-1, DAX1 inh-2, Wee1 stabilizer)
COC(=O)c1cc(=O)n(Cc2cccs2)c(=Nc2ccccc2)s1	DAX1 inh-2 4.3
COC(=O)c1ccc(COc2ccc(CNCc3ccc(Cl)cc3)cc2)cc1	hgDAF12 agonist 11.7 (no result: Wee1 stabilizer)
O=c1[nH]c2ccccc2n1C1CCCCC1	DAX1 inh-2 6.1
CN(C)c1ccc(-c2ccccc2)nn1	DAX1 inh-1 3.8
O=c1oc(-c2ccc([N+](=O)[O-])cc2)nc2ccccc12	none
Cc1c[nH]c2cccc(-c3ccc(Cl)cc3Cl)c12	none (no result: DAX1 inh-2, Wee1 stabilizer)
S=C(Nc1ccc2[nH]ccc2c1)NC1CCCCC1	DAX1 inh-2 4.7
O=C1C(c2c(O)[nH]c3ccccc23)=Nc2ccccc21	ssDAF12 agonist 1.3, Wee1 stabilizer 12
COc1ccccc1S(=O)Cc1ccc(C(=O)NC2CCCC2)o1 (centres undefined)	DAX1 inh-2 5.5
O=C(CCNC(=O)c1ccc(Br)cc1)NCc1ccccn1	none (no result: Wee1 stabilizer)
COc1cccc(-c2cc(C(=O)Nn3cnnc3)c3ccccc3n2)c1	hcDAF-12 act 6.0
Cc1ccc(C(=O)N2c3ccccc3N=C(c3ccccc3)C2C(=O)NC(C)C)cc1 (centres undefined)	ssDAF12 agonist 1.0 (no result: DAX1 inh-2, Wee1 stabilizer)
COCCNC(=O)C1CCCN(C(=O)c2cc(-c3cccs3)oc2C)CC1 (centres undefined)	none (no result: DAX1 inh-2, Wee1 stabilizer)
O=C(O)COc1ccccc1C=NNC(=O)c1ccccc1NS(=O)(=O)c1cccs1	none (no result: Wee1 stabilizer)
C=CCn1c(C)nnc1SCC(=O)Nc1cc(S(=O)(=O)N2CCCC2)ccc1Cl	none (no result: Wee1 stabilizer)
ON=C1C2CC=C(c3ccccc3)C1CCC2 (centres undefined)	none (no result: Wee1 stabilizer)
CCOC(=O)c1sc(NC(=O)CSc2ncccn2)nc1C	none (no result: Wee1 stabilizer)
COc1ccccc1OCc1nc2ccccc2[nH]1	DAX1 inh-2 7.3
COc1ccc(-c2coc3cc(OC)cc(OC)c3c2=O)cc1	none
O=C(NCCCN1CCOCC1)c1ccccc1N1C(=O)[C@@H]2Cc3c([nH]c4ccccc34)C(c3ccc(F)cc3)N2C1=O (some centres undefined)	none (no result: Wee1 stabilizer)
COc1ccc(S(=O)(=O)Nc2ccc3ccccc3c2)cc1C	none
C/C(=N\Nc1nc2ccccc2[nH]1)c1ccc(Cl)s1	none
COCCN(C(=O)C1CCN(C(=O)c2ccccc2C)CC1)c1c(N)n(CC(C)C)c(=O)[nH]c1=O	none (no result: Wee1 stabilizer)
C/C(=N\OCC(=O)OCC(=O)NCc1ccccc1)c1ccc2c(c1)OCO2	DAX1 inh-1 3.9 (no result: Wee1 stabilizer)
O=C1C(C=NCc2cccnc2)=C(O)c2ccccc21	hgDAF12 agonist 12.1
C/C(=N/NC(=O)c1sc(NS(=O)(=O)c2ccccc2)nc1C)c1ccccc1	DAX1 inh-2 5.6
O=C1CCC[C@H]2C[C@H](NCc3cccnc3)CC[C@]23CCCN13	none (no result: DAX1 inh-1, DAX1 inh-2, Wee1 stabilizer)
O=C(O)CSc1cc(NS(=O)(=O)c2cccc([N+](=O)[O-])c2)c2ccccc2c1O	ssDAF12 agonist 1.0
COc1ccc(/C=N/Nc2ccccc2C(=O)O)cc1Cn1cc([N+](=O)[O-])cn1	ssDAF12 agonist 1.1
CC(C)Oc1cccc(C(=O)NC(=S)Nc2ccccc2)c1	hgDAF12 agonist 12
CCCCOc1ccc(-c2cc(C(=O)NNC(=S)NCC)c3ccccc3n2)cc1	none (no result: DAX1 inh-1, hgDAF12 agonist, hcDAF-12 act, ssDAF12 agonist)
N#CCCN(Cc1cccnc1)C(=S)NC(=O)c1ccccc1	DAX1 inh-2 4.6 (no result: Wee1 stabilizer)
COc1ccc(C(=O)Nc2ccc(N3CCN(C)CC3)cc2)cc1	none (no result: Wee1 stabilizer)
Cc1ccc(OCCCCCN2CCOCC2)c(Cl)c1	DAX1 inh-2 4.9 (no result: Wee1 stabilizer)
O=C(Nc1ccc(F)cc1F)c1ccc2nc(N3CCOCC3)sc2c1	none (no result: Wee1 stabilizer)
CCCCN(C(C)=O)C1CC(=O)N(c2ccc(OCCC)cc2)C1=O (centres undefined)	DAX1 inh-2 8.6
Cc1ccc(C)c(CN2CCC(CNC(=O)Nc3ccc(Cl)cc3)CC2)c1	DAX1 inh-2 6.2 (no result: Wee1 stabilizer)
CCCCn1nnnc1SCC(=O)N1CCN(C(=O)c2ccco2)CC1	none
O=C(Nc1ccc2c(c1)OCO2)c1ccc(CO)cc1	DAX1 inh-1 4.2 (no result: Wee1 stabilizer)
CCCOc1cccc(-c2nc3ccccc3c(=O)o2)c1	hgDAF12 agonist 11
CC(C)CNS(=O)(=O)c1ccc(OCC(=O)Nc2ccc(F)cc2F)cc1	Wee1 stabilizer 9.0
CCOC(=O)N1CCN(C(=O)C[C@H]2C[C@@]3(C(=O)OC)C(=C[C@H](C(C)C)O[C@@H]3C3CC3)N(CCC3=CCCCC3)C2=O)CC1	none (no result: DAX1 inh-2, Wee1 stabilizer)
O=C(NCCOc1ccccc1)C1CCCCC1	DAX1 inh-1 4.1
O=C(NCc1ccccc1)C1C(c2ccc3c(c2)OCO3)=Nc2ccccc2N1C(=O)c1ccco1 (centres undefined)	none (no result: DAX1 inh-2, Wee1 stabilizer)
O=C(NC(=S)Nc1ccccc1Cl)c1cncc(C#Cc2ccccc2)c1	DAX1 inh-2 4.4
COc1ccc(N2C(=O)c3ccccc3NC2c2cccnc2)cc1 (centres undefined)	none
CCOC(=O)C1=C(C)NC(=O)C(C(N)=O)C12CCCCC2 (centres undefined)	none
Cc1onc(-c2ccccc2)c1C(=O)OCC(=O)c1ccc(F)cc1	ssDAF12 agonist 3.5 (no result: Wee1 stabilizer)
C=CCN1[C@H](C#N)[C@@H](c2ccc(C#Cc3cccnc3)cc2)[C@H]1CO	none (no result: DAX1 inh-2, Wee1 stabilizer)
O=C1CSC(=S)N1N=Cc1c(O)ccc2ccccc12	ssDAF12 agonist 1.0 (no result: Wee1 stabilizer)
O=C(/C=C/Nc1ccc(F)cc1)c1ccc(Br)cc1	hgDAF12 agonist 11, Wee1 stabilizer 9.4
COc1cc(/C=C2/C(=O)N(C)C(=S)N2C)ccc1OCc1cccc(F)c1	none (no result: Wee1 stabilizer)
O=S(=O)(Nc1nc2ccccc2nc1NCC1CCCO1)c1ccccc1 (centres undefined)	none
COc1ccccc1CCNC(=O)c1ccc(OC)c(OC2CCN(C(C)C)CC2)c1	none (no result: Wee1 stabilizer)
